Test results reported in PubChem BioAssay (EPA / NIEHS).
The source made the active and inactive calls. The calls were made as follows: active = hit-call score of the fitted dose curve at least 0.9, where 1 is the maximum; inactive = score below 0.9.

Biological target: Aryl hydrocarbon receptor (Homo sapiens) (UniProt P35869)
Test: ATG_Ahr_CIS: Attagene CIS-FACTORIAL HepG2 Assay for human Aryl Hydrocarbon Receptor (Ahr) (AID 2282930)
Settings: HepG2 AhR cis-factorial reporter transcription; actives raise or lower the signal
Method: ATG_CIS is a cell-based, multiplexed-readout assay that uses HepG2, a human liver cell line, with measurements taken at 24 hours after chemical dosing in a 24-well plate.ATG_Ahr_CIS is one of 52 assay component(s) measured or calculated from the ATG_CIS assay. It is designed to make measurements of mRNA induction, a form of inducible reporter, as detected with fluorescence intensity signals by Reverse transcription polymerase chain reaction (RT-PCR) and Capillary electrophoresis technology.Data from the assay component ATG_Ahr_CIS was analyzed into 1 assay endpoint. This assay endpoint, ATG_Ahr_CIS, was analyzed with bidirectional fitting relative to DMSO as the negative control and baseline of activity. Using a type of inducible reporter, measures of mRNA for gain or loss-of-signal activity can be used to understand the reporter gene at the transcription factor-level as they relate to the gene AHR. Furthermore, this assay endpoint can be referred to as a primary readout, because this assay has produced multiple assay endpoints where this one serves a reporter gene function. To generalize the intended target to other relatable targets, this assay endpoint is annotated to the dna binding intended target family, where the subfamily is basic helix-loop-helix protein.
Human liver HepG2 cells are transiently transfected with multiple reporter transcription units (MRTUs) in 6-well plates using FuGene 6 reagent (Roche; 3 ml FuGene/1 mg DNA). The MRTU constructs are regulated by a cis-regulating element (promoter). […] A major difference between the CIS and TRANS system is that in CIS activities of endogenous TFs are measured, whereas the TRANS assay evaluates changes in activities of exogenous, chimeric NR-Gal4 proteins. […] At the end of 24 hour incubation, total RNA was isolated using TriZol reagent (Invitrogen). The isolated RNA is then reverse-transcribed using oligo(dT) primer and Mo-MLV reverse transcriptase (Invitrogen) with DNAse I (Ambion) treatment for 30 min. The one-tenth of the produced cDNA was amplified by PCR using Taq DNA polymerase (Invitrogen) and two reporter sequence-specific primers. The PCR products were fluorescently labeled by primer extension with 6-arboxyfluorescein (6-FAM) 5'-labeled reporter sequence-specific primer (2 min at 95 C, 20 s at 68 C and 10 min at 72 C) and these products were digested with 5U of HpaI (New England Biolabs) for 2h at 37 C. […] The raw capillary electrophoresis data was processed using Attagraph software (Attagene).

Aryl hydrocarbon receptor (Homo sapiens), sequence (P35869 whole entry, looked up): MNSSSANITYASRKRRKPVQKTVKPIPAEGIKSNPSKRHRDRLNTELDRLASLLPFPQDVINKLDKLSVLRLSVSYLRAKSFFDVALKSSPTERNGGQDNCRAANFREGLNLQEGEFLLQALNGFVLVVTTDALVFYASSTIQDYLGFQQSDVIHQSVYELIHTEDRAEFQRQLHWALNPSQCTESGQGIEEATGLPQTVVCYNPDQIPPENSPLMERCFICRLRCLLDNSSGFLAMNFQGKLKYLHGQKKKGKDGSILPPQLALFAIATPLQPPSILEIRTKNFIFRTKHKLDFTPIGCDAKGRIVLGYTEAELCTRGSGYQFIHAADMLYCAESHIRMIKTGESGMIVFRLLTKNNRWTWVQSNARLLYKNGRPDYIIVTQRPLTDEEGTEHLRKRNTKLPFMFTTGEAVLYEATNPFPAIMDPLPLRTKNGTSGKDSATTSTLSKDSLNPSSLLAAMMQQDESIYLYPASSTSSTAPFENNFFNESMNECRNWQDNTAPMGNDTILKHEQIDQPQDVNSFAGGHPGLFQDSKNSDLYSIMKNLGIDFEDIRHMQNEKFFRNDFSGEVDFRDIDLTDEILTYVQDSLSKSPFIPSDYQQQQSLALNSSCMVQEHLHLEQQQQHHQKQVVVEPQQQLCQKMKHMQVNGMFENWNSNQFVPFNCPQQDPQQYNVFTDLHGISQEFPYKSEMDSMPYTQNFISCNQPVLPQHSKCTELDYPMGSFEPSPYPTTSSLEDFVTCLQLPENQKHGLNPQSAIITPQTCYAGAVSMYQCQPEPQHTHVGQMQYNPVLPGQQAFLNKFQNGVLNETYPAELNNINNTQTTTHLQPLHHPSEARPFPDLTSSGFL

AC50, active:
C[C@H]1C[C@H]2[C@@H]3CCC4=CC(=O)C=C[C@]4(C)[C@@]3(F)[C@@H](O)C[C@]2(C)[C@@]1(O)C(=O)CO 44.6 µM
CC1=C(CC(=O)O)c2cc(F)ccc2/C1=C\c1ccc(S(C)=O)cc1 (stereo not given) 3.48 µM
O=C(O)c1cc(Cl)cc(Cl)c1O 79 µM
CC(C)n1c(/C=C/[C@@H](O)C[C@@H](O)CC(=O)O)c(-c2ccc(F)cc2)c2ccccc21 51.7 µM
O=C(C1CCCCC1)N1CC(=O)N2CCc3ccccc3C2C1 (stereo not given) 27.8 µM
Cc1cc(C)c(S(=O)(=O)O)cc1N=Nc1cc(S(=O)(=O)O)c2ccccc2c1O 42.4 µM
CC(C)(C)NC(=O)[C@@H]1CN(Cc2cccnc2)CCN1C[C@@H](O)C[C@@H](Cc1ccccc1)C(=O)N[C@H]1c2ccccc2C[C@H]1O 57.2 µM

outcome, inactive:
CC/C=C\CC1=C(C)CCC1=O
CC1=C(CC=O)C(C)(C)CCC1
COC(=O)c1ccccc1
CC(C)(Oc1ccc(Cl)cc1)C(=O)O
Oc1ccc(Oc2ccccc2)cc1
COc1ccc2ccccc2c1
CN(C)CCCN1c2ccccc2CCc2ccc(Cl)cc21
COc1ccccc1OCC(O)CO (stereo not given)
CC1(C)S[C@@H]2[C@H](NC(=O)[C@H](N)c3ccccc3)C(=O)N2[C@H]1C(=O)O
F[B-](F)(F)F
CC1=NN(c2cc(Cl)c(S(=O)(=O)O)cc2Cl)C(=O)C1N=Nc1ccc(S(=O)(=O)O)cc1 (stereo not given)
C1=CCC=C1
Nc1ccc(S(=O)(=O)Nc2cnc3ccccc3n2)cc1
CC(O)(P(=O)(O)O)P(=O)(O)O
CN(C)CCC(c1ccc(Cl)cc1)c1ccccn1 (stereo not given)
OCCN(CCO)c1cccc(Cl)c1
CCCCCCCCCCCCCC
C[Si](C)(C)O[Si](C)(C)O[Si](C)(C)C
CCCCn1cc[n+](C)c1
Cc1cccnc1
CCCN[C@H]1CCc2nc(N)sc2C1
CCCCCCCCCCC1CO1 (stereo not given)
CN(C)c1ccc(C(c2ccccc2)c2ccc(N(C)C)cc2)cc1
